This is an account of results in PubChem BioAssay AID602233 (National Center for Advancing Translational Sciences (NCATS), 2012).

About 170 (0.045%) of roughly 380,000 compounds were called active. Calls come from the whole dose curve; as a rule, active = well fitted inhibition curve with a large enough effect; inconclusive = small, poorly fitted or top-dose-only effect; inactive = no such curve, though single readings can be large or run the other way. Shown is part of a subset that was picked to be rich in actives. Where a call stands in place of a potency, no number is given.
Potency is the fitted concentration of half-maximal effect.

Phosphoglycerate kinase, glycosomal (Trypanosoma brucei brucei), sequence (P07378 whole entry, looked up): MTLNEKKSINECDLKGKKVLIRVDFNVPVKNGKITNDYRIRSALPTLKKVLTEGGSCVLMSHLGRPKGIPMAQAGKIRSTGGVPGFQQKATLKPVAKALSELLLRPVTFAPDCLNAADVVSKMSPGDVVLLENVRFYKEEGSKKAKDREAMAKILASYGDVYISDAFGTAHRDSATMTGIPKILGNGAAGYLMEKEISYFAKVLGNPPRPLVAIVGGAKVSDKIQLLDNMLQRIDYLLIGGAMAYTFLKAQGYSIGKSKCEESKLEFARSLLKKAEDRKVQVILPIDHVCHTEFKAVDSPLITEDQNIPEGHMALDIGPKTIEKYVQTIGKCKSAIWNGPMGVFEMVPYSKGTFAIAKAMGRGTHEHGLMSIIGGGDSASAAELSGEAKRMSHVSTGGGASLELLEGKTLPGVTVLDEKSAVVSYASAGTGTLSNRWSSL

The test has as its target Phosphoglycerate kinase, glycosomal (Trypanosoma brucei brucei) (UniProt P07378). In words: qHTS Assay to Find Inhibitors of Phosphoglycerate Kinase. Note: nearly all actives have a fitted effect of over 60% in size. The conditions noted are these: PGK/GAPDH coupled, Kinase-Glo luminescence, 60 min; series mostly up to 57.5 µM. From the text:
Several species of the Trypanosomatidae family of parasitic protozoans cause a spectrum of diseases throughout the tropical and subtropical world. Sleeping sickness, caused by two subspecies of Trypanosoma brucei, is endemic to areas of sub-Saharan Africa, while Chagas disease, a manifestation of Trypanosoma cruzi infection, is prevalent throughout Central and South America. In addition, many species of Leishmania are responsible for a range of cutaneous and visceral diseases, causing ulcers, destructive lesions and kalaazar, a lethal infection of the viscera. Collectively, these organisms infect 30 million people worldwide (~500 million live in endemic areas), and account for ~130,000 deaths annually. Given their debilitating and prevalent nature, trypanosomatid parasites impose a heavy medical, economic and social burden on entire populations, primarily in the developing world. The problem is further exacerbated by the fact that existing treatments have progressed little in the past 50 years, and current drugs show high toxicity and poor efficacy. […] Blood-stream stages of T. brucei are entirely dependent on glycolysis as a source of ATP, and the tricarboxylic acid cycle and oxidative phosphorylation are both repressed. Glycolysis in axenically cultured T. cruzi, representing the intracellular pathogenic stage, is also essential for these parasites. […] Previous studies have shown that the glycolytic enzyme, phosphoglycerate kinase (PGK), is a viable target for drugs to kill these parasites. […] NIH Molecular Libraries Probe Production Network [MLPCN] NIH Chemical Genomics Center [NCGC] MLPCN Grant: R03 MH093212 PI Name: Malcolm Walkinshaw, University of Edinburgh
3ul of substrate/PGK buffer (columns 1,2,5-48) are dispensed into Greiner white solid bottom 1536-well assay plates; columns 3-4 receive only TEA buffer as 0x PGK controls. Compounds are then transferred via Kalypsys pin tool equipped with 1536-pin array (10nl slotted pins, V&P Scientific, San Diego, CA). Following addition of compound, 1ul of GAPDH (100nM final concentration, all columns) is added to initiate the reaction (this upstream coupling enzyme is necessary for in-well production of PGK substrate, 1,3-bisphosphoglycerate (1,3-BPG), which is unstable and not commercially available). The plates are then incubated at room temperature for 60 minutes. Kinase-Glo Plus reagent is added (2ul) and plates incubated for 10 minutes, before being transferred to a ViewLux high-throughput CCD imager (PerkinElmer) wherein single end-point measurements of luminescence are acquired using a clear filter. All reagents are diluted in an assay buffer consisting of 100mM TEA (pH 7.6), 5mM MgCl2 and 0.01% Tween-20.
(In general: qHTS replaces the single test concentration by a dilution series.)
On to `COc1ccc(N2C(=O)/C(=C/c3ccco3)C(=O)NC2=S)cc1`, for which the Potency is 12.6 µM (active).

With `N[C@@H](Cc1c[nH]c2ccccc12)c1nnc(SCc2c(F)cccc2Cl)o1`, the Potency result is “inactive”.

As to `COc1cccc(N2C(=O)NC(=O)/C(=C\c3ccc([N+](=O)[O-])s3)C2=O)c1`, the Potency result was “inactive”.

`O=C1NC(=O)N(Cc2ccco2)C(=O)/C1=C\c1ccc(-c2ccc(F)cc2)o1`: the Potency result is “inactive”.

Turning to `c1ccc(C2NCc3ccccc3-n3cccc32)cc1` (stereo not given), the Potency result is “inactive”.
